Experimental data reported in the supplement of paper PMC3334620.
In all, about 33,000 sequences were measured (“E-score (-0.5 to 0.5)”: median about -0.0014, highest 2% from about 0.25 on). For the sample, the highest values were picked, then their nearest neighbours and some sequences at random.

molecular target: T1, Cad1 (UniProt P24813); experiment: PBM E-score (8-mer binding enrichment) (E-score (-0.5 to 0.5)); higher = stronger / more preferred TF binding; details: protein concentration: 100 nM; construct: GST-full length
T1 sequence: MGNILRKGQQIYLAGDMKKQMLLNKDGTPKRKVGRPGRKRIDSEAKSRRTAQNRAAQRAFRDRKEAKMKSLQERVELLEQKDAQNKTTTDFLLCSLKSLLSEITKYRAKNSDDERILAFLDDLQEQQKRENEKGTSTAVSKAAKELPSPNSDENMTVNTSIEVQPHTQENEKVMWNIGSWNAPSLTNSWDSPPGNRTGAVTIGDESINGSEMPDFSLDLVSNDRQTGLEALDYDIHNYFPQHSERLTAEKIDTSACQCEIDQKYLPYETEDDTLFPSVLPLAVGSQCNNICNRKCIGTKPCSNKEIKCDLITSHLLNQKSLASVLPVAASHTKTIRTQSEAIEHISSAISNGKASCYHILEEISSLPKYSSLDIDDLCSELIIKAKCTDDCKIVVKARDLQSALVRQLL
Procedure: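 Universal 'all 10-mer' protein binding microarrays (Agilent AMADID 015681) probed with GST-tagged S. cerevisiae TFs (full-length or DBD) made by in vitro transcription/translation (PURExpress), about 100-200 nM. Bound TF was detected with fluorescent anti-GST. Each ungapped 8-mer (which stands for itself and its reverse complement) is scored by the PBM enrichment score (E-score), a modified Wilcoxon-Mann-Whitney statistic from -0.5 to +0.5, computed with the Universal PBM Analysis Suite. Scale: above 0.35 generally sequence-specific binding.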

Sequence	PBM E-score
TGAAAACA	0.131
ATATTACC	0.28
ATGCATCG	0.114
ATTAGTGA	0.14
ACTCTCGG	-0.0764
ACATAATC	0.309
AATGCGCC	-0.00918
ACTAATGA	0.128
CCCTCGAC	-0.0126
TATCGCAA	0.22
AATTATGA	0.297
CTGCCGCA	-0.0367
TACAACTA	0.0174
CTAATTAA	0.147
ACATCATA	0.105
AGGTCAAC	0.00774
AATATAAG	0.297
CGACAAAA	0.136
CTAATCAC	0.326
CAGCCACC	-0.0873
AGTAAACA	0.182
CCATCATA	-0.27
TATACTAA	0.107
CCCACGGA	-0.117
ACTTAGTC	-0.016

Sequence	PBM E-score
CAACAACA	0.269
CAGCGGTC	-0.229
AAAGTCGC	0.124
ACGAATAT	0.268
CAGTCCAG	-0.0544
GTCGATTA	0.115
ACTTACAC	-0.0153
CGTCGACC	0.118
ACGAAAGC	0.00748
AGTTATAA	-0.037
CCAACTGG	0.025
TCGATCGA	0.27
ATTTCCGG	0.264
AGTCGACA	0.22
CGTAACTA	-0.001
ATCGTAAG	-0.0168
TCGCGCGA	0.308
GTCGAAGA	-0.0249
ACTTTCTA	-0.028
CGCGAAGC	0.219
GCATCTAA	0.194
TCGGAACA	0.268
GTCTACAC	0.0321
GTGAGTAA	0.129
CTGAGTAC	-0.06

Sequence	PBM E-score
AGAGTGCT	0.0363
ACGTAAGC	0.287
ACGTACTC	-0.0542
CGTCAGGC	-0.125
ATTTCCGA	0.0803
CGAAATCC	0.0502
ATAAGCCA	0.063
TCTTAACA	0.0995
ATTGTCCG	0.271
AAACTCAG	-0.00451
ATAAATTG	0.253
ACATAACT	0.0912
CACGGATA	0.22
ATGCCAAT	-0.0122
AATGTAAA	0.193
ATTATGTG	0.25
ATACACCA	0.12
CTATCAAC	0.219
CGCGCACG	0.0231
ATCAATTG	0.186
GTATAAGA	-0.0708
CCATTCTC	-0.114
CTGTCACA	0.0656
ATGAGCCA	0.107
AGCAATCG	0.27

Sequence	PBM E-score
ACAAACTC	0.052
AATTAGAG	0.0346
CATAGTAA	0.141
ATCGGATA	0.276
CTTCCGTC	-0.133
CTGTCGAC	-0.0383
ATGACGTC	0.0734
AACGTAAA	0.0278
CGGAACAA	0.29
ACGCGGCC	-0.0773
CCCGCCGC	-0.0389
AACGACCT	-0.0376
AAATGATT	0.261
ACGCTAGC	-0.0932
ATAATACG	0.186
CTCAATGC	-0.134
ATAATTGG	-0.0135
CTTGCAAA	0.105
ACAATAGT	0.109
CTGCTCAC	-0.0643
CTTTAATA	0.218
AGGATCTA	-0.266
CTTGCGAA	0.184
GCAATTGA	0.118
AAAAATTT	0.269

Sequence	PBM E-score
CGTACCAG	-0.0767
GCTTTGCC	-0.183
GCTCGGTA	-0.203
GCAGCTGA	0.0932
GGGTCGTA	-0.236
TCCTGACA	0.125
AGCCGCAT	-0.0263
AATTATAT	0.29
TTACGCAA	0.268
GCTTATTA	0.369
ACGCCTCT	-0.183
ACTTACAT	0.0914
CAATTTTC	0.125
AGGGTTAG	-0.153
GAACTCGA	0.0968
TCGACAAA	0.195
ACTAGAGA	-0.224
TATACCAA	0.0311
GGTAAACA	0.124
ACGCACTG	-0.0467
ATGGCCAT	0.252
CACGACAG	0.0344
ACGGTGAC	-0.102
CACGCCTC	-0.0988
ACGCATTG	-0.0523

Sequence	PBM E-score
ACAAAGTG	0.0733
CGCCGGCC	-0.124
GTCCGTTA	0.199
AGAGCGTG	-0.0848
CTAATCGA	0.315
AATAATAT	0.208
ATGTGACA	0.281
GTTACCAA	0.0957
AAACAATA	0.251
AATATGTC	0.17
GGATTACA	0.0354
CGCGTGAG	0.269
ACTAATAA	0.226
AAATTCCA	0.308
AGAAAAGA	-0.0414
ACAGGCAA	0.0554
ATAATTAA	0.323
CCTAATTC	-0.115
GATTACGA	0.318
AACACAGC	0.281
ATGCGCAT	0.334
ATCTTACC	0.0255
CCTGATCG	-0.0975
CTATATCC	-0.0465
ATTTCGAC	-0.0837

Sequence	PBM E-score
CATATATA	0.164
CAGTTGGG	-0.0373
ACTCGACG	0.0798
AAGTGTTA	0.0352
GGTATACA	0.0215
TAAAAGAA	0.0891
AATCCACG	0.048
ACTCGTAT	0.0214
ACAGAACC	0.0474
CGCCCAGC	0.0197
CTCTATAC	0.0205
GTTAGTAA	0.422
ATTGGCTC	0.0265
AGGCGCGC	0.161
CGTTACGA	0.111
CATAGCGC	0.26
ATTGTCAG	0.306
AATTATCT	0.282
CACATGTA	0.109
ACGAAATA	0.201
GACCGTAA	-0.061
CGACGTTA	0.276
CAACCGCG	0.297
CATTACTC	0.0943
TATCAACA	0.0364

Sequence	PBM E-score
CTGTAGCC	-0.0863
AGAATCGA	0.0389
ATAATAAA	0.243
AGCTATTC	-0.215
AATTTTTC	0.145
CTAATCGC	0.0731
CATTTCAA	0.174
CCGGAACA	0.108
ACTTCAGG	-0.041
ACATAATG	0.172
CTTTACTA	0.213
ATATTAAC	0.224
GCGCGCAC	0.218
CAGAATGG	-0.00601
ATTAAAAT	0.253
AAACCGCC	-0.0149
TACGAAAA	0.0721
ATTACATG	0.301
TAATTTGA	0.106
ATTCCGGA	0.254
CGAACAAA	0.28
ATAAACAA	0.261
CAACTGTG	-0.031
ACCACCAA	-0.0937
GCCTATAC	-0.214

Sequence	PBM E-score
GACTAAGC	0.228
CGCGATGC	-0.0576
AAATTAAT	0.288
ATAAACCC	0.0626
GATGGGTA	0.0269
CCTATTAA	-0.00224
CAGGTTCA	-0.134
CAAATTTC	0.201
AATTACGA	0.148
AGGCCAAT	-0.0024
ATTGTGAA	0.0555
TGAAAGAA	0.253
ATAGCCCA	0.062
CTTACAAC	0.118
AGCTCGCA	0.0143
ATTTAACA	0.193
TAACTCGA	0.275
CCCTTGAC	-0.197
CTAAGCAG	-0.078
